Reference: article PMC5540273 (PLoS ONE, 2017)

Assays:
Settings in all cases: concentration: 1 μM, replicates: in singlicate; n = 1
[1] = test system: LCK
[2] = test system: LIMK1
[3] = test system: LIMK2
[4] = test system: T1, LKB1
T1 construct: gene STK11

[5] = test system: T2, LOK
T2 construct: gene STK10

[6] = test system: LRRK2
[7] = test system: LTK
[8] = test system: LYN
[9] = test system: T3, LZK
T3 construct: gene MAP3K13

[10] = test system: MAK
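Note: KINOMEscan kinase panel screen.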

| SMILES | %Inh [1] | %Inh [2] | %Inh [3] | %Inh [4] | %Inh [5] | %Inh [6] | %Inh [7] | %Inh [8] | %Inh [9] | %Inh [10] |
| --- | --- | --- | --- | --- | --- | --- | --- | --- | --- | --- |
| CN(c1ccc(F)c(NC(=O)c2cccc(OC(C)(C)C#N)c2Cl)c1)c1ccc2nc(NC(=O)C3CC3)sc2n1 | 97.9% | 0% | 0% | 11% | 95.4% | 9% | 0% | 93.1% | 46% | 0% |
| Nc1cccc(-c2ccc3c(N)n[nH]c3c2)c1 [GSK2193613] | 9% | 0% | 12% | 12% | 0% | 0% | 0% | 0% | 0% | 18% |
| COc1cc(Nc2nccc(N3CCC(NC(=O)Nc4ccc5c(c4)OCO5)C3)n2)cc(OC)c1OC (stereo not drawn) [GSK1379766] | 32% | 40% | 13% | 0% | 0% | 0% | 74% | 3% | 24% | 3% |
| O=C(Nc1n[nH]c2nc(-c3ccccc3)ccc12)C1CC1 [SB-708999] | 9% | 0% | 31% | 0% | 30% | 0% | 0% | 21% | 2% | 38% |
| COC(=O)Nc1nc2ccc(Oc3ccc(NC(=O)Nc4cc(C(F)(F)F)ccc4F)cc3)cc2[nH]1.Cl [GW654607] | 99.3% | 37% | 16% | 0% | 99.1% | 28% | 63% | 86% | 0% | 85% |
| Cl.N#CCc1ccc(Nc2nccc(Nc3ccc(Oc4ccccc4)cc3)n2)cc1 [GW639905] | 90.6% | 25% | 11% | 0% | 0% | 58% | 42% | 62% | 0% | 20% |
| Cc1cccc(Nc2nc(NCCN)ncc2C(N)=O)c1 [GSK1292139] | 15% | 0% | 0% | 24% | 0% | 0% | 26% | 3% | 0% | 15% |
| Fc1cc(Cl)ccc1Nc1ccnc2cc(-c3ccc(CN4CCOCC4)o3)ccc12 [GW560109] | 97% | 0% | 0% | 0% | 62% | 70% | 57% | 76% | 0% | 7% |
| O=C1NC(=O)C(c2ccccc2Cl)=C1Nc1cccc(Cl)c1 [SB-342409] | 1% | 20% | 89% | 0% | 5% | 2% | 0% | 0% | 0% | 12% |
